# Compound activity deposited in PubChem BioAssay by National Center for Advancing Translational Sciences (NCATS).
# uPA surface inh = cell surface uPA generation inhibition; cell surface uPA generation assay, qHTS; Potency, µM (highest dose often 38.3 µM), without a hit: at the top dose activity change, negative = inhibition, most hits filed as inhibitors; AID 540303; 330,000 compounds, 0.31% hits; active means well fitted inhibition curve with a large enough effect; inconclusive means small, poorly fitted or top-dose-only effect; inactive means no such curve, though single readings can be large or run the other way; tested in mouse RAW 264.7 cells; further: on the % scale 0 is the no-effect control and ±100 the full control effect; nearly all actives have a fitted effect of over 55% in size
# Integrin act MD = integrin-mediated muscular dystrophy alleviation activation. 350,000 compounds, 0.064% hits. Potency, µM (top dose mostly 38.3 µM), for inactives: at the highest dose activation, most hits filed as activators. alpha7betagal myoblasts, beta-gal FDG fluorescence, 48 h;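 further: 100% = response of the positive control SU9516; nearly all actives have a fitted effect of over 60% in size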
#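 Alpha7betagal+/- myoblasts (passage 13) were plated 16-24 hr, then exposed to compounds (1:260 dilution of DMSO stock) for 48 hours at 37C. After MPER lysis, β-galactosidase reporter activity was read as FDG fluorescence (ex 480/em 540) after 30 minutes.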
# BCR signal inh = chronic active BCR signaling inhibition; ABC-DLBCL IkBa-CBG/CBR reporter, luminescence ratio, 4 h; Potency, µM (titrated, usually from 46.1 µM), for the others: at the top dose activity change, negative = inhibition, usual class: inhibitors; 340,000 compounds, 0.05% hits; active means well fitted inhibition curve with a large enough effect in the signal ratio, with a control signal flat, not every such curve was filed as active; inconclusive means small, poorly fitted or top-dose-only effect, or effect the other way, or a change in a side signal; the % refers to the signal ratio;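 further: plate controls were basal doxycycline-induced cells for no effect and cells given 10 µM MG132 for full effect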
#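 Compounds up to 46 uM were incubated four hours with TMD8 cells whose green CBG68 luciferase is fused to IkappaBalpha; red CBR luminescence normalised the signal, and concentration-effect curves were fitted to fusion, red and ratio data.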
# Gal4-VP16 FLuc = Gal4-VP16 reporter inhibition counter-screen. Drosophila S2 Gal4-VP16 UAS-luciferase, luminescence, 20 h. Potency, µM (top dose mostly 53.6 µM), without a hit: at the highest dose activity, negative = inhibition, most hits filed as inhibitors. 310,000 compounds, 3.5% hits;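 further: Gal4-VP16 expression switched on by copper sulfate through the metallothionein promoter; on the % scale 0 is the no-effect control and ±100 the full control effect; nearly all actives have a fitted effect of over 50% in size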
# Mito fusion act = inhibitors of mitochondrial division or activators of mitochondrial fusion; 320,000 compounds, 0.23% hits; Potency, µM (highest dose often 46.1 µM), for inactives: at the top dose growth rescue (activation), actives largely listed as activators; S. cerevisiae fusion-defective mutant growth rescue, CellTiterGlo 48 h; further: % of control where 0% means no effect; nearly all actives have a fitted effect of over 45% in size
#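 Read-out: ATP-based luminescence (CellTiterGlo, 10 min ambient) reporting growth of fusion-defective ts yeast after 48 hours at 37C on glycerol/ethanol YPEG medium in the presence of compound.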
# RORg inh = blocks mouse ROR gamma transcriptional activity | Drosophila S2 Gal4-RORgamma UAS-luciferase reporter, 20 h | P51450 | Potency, µM (doses to about 53.6 µM), for the others: at the top dose activity change, negative = inhibition, hits mostly inhibitors | AID 2551 | 310,000 compounds, 5.4% hits; further: on the % scale 0 is the no-effect control and ±100 the full control effect; nearly all actives have a fitted effect of over 60% in size
# Target sequence (P51450 whole entry, looked up, the tested form may be a part): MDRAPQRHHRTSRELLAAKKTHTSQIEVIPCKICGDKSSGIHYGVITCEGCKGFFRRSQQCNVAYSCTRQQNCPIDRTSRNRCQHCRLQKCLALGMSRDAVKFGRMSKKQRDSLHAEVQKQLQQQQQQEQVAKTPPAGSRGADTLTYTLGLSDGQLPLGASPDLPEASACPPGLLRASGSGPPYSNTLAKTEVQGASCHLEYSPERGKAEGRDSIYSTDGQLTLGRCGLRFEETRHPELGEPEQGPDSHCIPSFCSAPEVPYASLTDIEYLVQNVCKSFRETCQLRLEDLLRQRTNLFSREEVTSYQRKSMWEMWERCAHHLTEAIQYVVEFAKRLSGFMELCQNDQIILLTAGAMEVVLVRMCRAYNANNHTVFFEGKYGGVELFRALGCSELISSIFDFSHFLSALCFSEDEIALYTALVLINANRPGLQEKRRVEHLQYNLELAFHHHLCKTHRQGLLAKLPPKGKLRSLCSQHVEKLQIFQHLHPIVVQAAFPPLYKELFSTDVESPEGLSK
#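 Stably transfected Drosophila Schneider cells are the test system, with ROR gamma fused to Gal4 and luciferase under UAS control; luminescence is read after 20 hr of 700 uM copper sulfate induction at ambient temperature.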
# * = called active by the depositor; ? = inconclusive; nt = not tested or not shown; [ ] = dose if it differs, or a comment. This is a sample that favours compounds with a hit; in the whole collection about 5.5% have one here. Unless noted, the call rests on the fitted dose curve; in most records, active means well fitted curve in the direction sought with a large enough effect; inconclusive means small, poorly fitted or top-dose-only effect, or another doubt; inactive means no such curve, though single readings can be large; an effect the other way counts as inactive or inconclusive. Potency means the concentration at half of the fitted maximal effect.
SMILES,uPA surface inh,Integrin act MD,BCR signal inh,Gal4-VP16 FLuc,Mito fusion act,RORg inh
Cc1ccc(CCC(=O)Nc2ccc(Cl)cc2)o1,-2.2%,-31.1%,-0.5%,8.9%,-1.2%,-27.1%[1.91 µM]
O=S(=O)(NCCCc1ccccc1)c1cccc2nsnc12,-3.1%,18.7%,0.3%,-3.6%,6.3%,38.0%
C=CCNC(=S)NCc1ccccc1,-3.6%,26.2%,?,-12.2%,-7.6%,15.7%
Cc1ccccc1-c1n[nH]c(=S)n1/N=C/C=C/c1ccco1,-7.0%,0.0%,?,-18.2%,-0.1%,2.51µM*
C/C(=N\NC(=O)c1ccc(F)cc1)c1ccc(N2CCOCC2)cc1,-3.4%,3.7%,?,-3.3%,-2.6%,-21.4%
O=S(=O)(Nc1nc2ccccc2nc1N1CCc2ccccc2C1)c1ccc(Br)cc1,-1.5%,?,?,?,9.6%,7.94µM*
CCN(CC)S(=O)(=O)c1ccc2oc(SCC(=O)Nc3cc(C)on3)nc2c1,-12.6%,-46.3%,?,nt,-9.6%,nt
O=c1c2ccccc2[nH]c(=S)n1Cc1cccs1,-1.8%,16.0%,3.7%,3.16µM*,0.2%,1.58µM*
CN1CCN(C(c2cccc(Cl)c2)c2ccccc2Cl)CC1 (centres undefined),-1.6%,-45.8%,-1.0%,-2.8%,-15.4%,-21.8%
O=C(CSc1nccn1-c1ncc(C(F)(F)F)cc1Cl)c1ccc(Cl)cc1,0.9%,23.1%,3.4%,?,-0.7%,15.8µM*
O=C(NNC(=O)c1ccccc1C(=O)O)c1ccc(O)cc1,-3.2%,-14.3%,?,?,-1.2%,0.316µM*
CCc1cc(-c2n[nH]c(=S)n2-c2ccccc2C)cs1,nt,20.1%[7.66 µM],?,5.62µM*,2.9%,3.98µM*
Nc1nonc1-n1nnc(C(=O)N/N=C/c2ccccc2Cl)c1-c1ccc2c(c1)OCO2,5.8%,0.0%,-0.4%,-21.8%,-2.1%,18.6%
COc1ccc(-n2c(=S)[nH]c3cc(C(=O)NCCCN4CCOCC4)ccc3c2=O)cc1,2.6%,0.0%,1.4%,-4.6%,-5.3%,-42.3%
CC1CC(OC(=O)C(O)c2ccccc2)CC(C)(C)C1 (centres undefined),nt,nt,nt,-25.3%,nt,12.7%
O=C(COC(=O)c1ccc(O)cc1O)Nc1cc(-c2ccccc2)nn1-c1ccccc1,3.4%,6.6%,?,nt,-28.5%,nt
Cc1ccc(C(=O)CCS(=O)(=O)c2ccc(Cl)cc2)cc1,1.9%,-60.3%,3.7%,?,-3.3%,15.8µM*
CCCN1C(=O)/C(=C/c2ccc(N3CCOCC3)cc2)NC1=S,-20.3%,-37.0%,?,7.94µM*,4.5%,3.98µM*
COC(=O)C1=NN(C(=O)c2cccc(Cl)c2)C(O)(C(C)(C)C)C1 (centres undefined),1.1%,-14.7%,?,?,-16.5%,5.01µM*
COc1cc(O)c(C(CC(=O)N2CCCCC2)c2ccc(N(C)C)cc2)c(OC)c1 (centres undefined),10.5%,-4.0%,-10.7%,5.8%,21.3%,1µM*
CC(C)c1cc(C(=O)N/N=C/C=C/c2ccccc2)n[nH]1,-13.2%,22.7%,?,20µM*,-0.3%,?
CC(C)C(=O)NCCCc1ccccc1,0.9%,16.9%,4.5%,-5.9%,0.2%,1.2%
COc1cc(/C=N/Nc2nc(N3CCCC3)nc(N3CCCC3)n2)ccc1O,nt,-14.3%,?,7.7%,-4.3%,-40.0%
Cc1ccc(C(=O)Nc2nnc(C)s2)o1,-16.3%,?,?,15.2%,3.2%,32.0%
CCn1c(-c2ccc(C)cc2)n[nH]c1=S,7.0%,9.6%,-2.7%,11.2µM*,-0.7%,8.91µM*
Cc1ccc(N=c2ssnc2Cl)cc1,-3.3%,-69.0%,0.7%,?,1.1%,12.6µM*
COC(=O)Cc1ccc(NC(=S)N2CCC(Cc3ccccc3)CC2)cc1,-1.9%,-14.0%,-5.4%,?,5.7%,14.1µM*
